Data reported in PubChem BioAssay.
Calls of active or inactive are those of the source.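 How the source made its calls, unless noted: active means compounds whose cell count with miR-34 switched on is under 0.7 times the count with it off; inactive means the rest.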

Assays:
[1] = circadian clock period modulators, cell-based, LOPAC library, luminescence reporter (AID 2774; call rule not given here;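 further: values are relative to mean of DMSO wells on each plate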); details: circadian reporter cells, at 7 µM, actives lie on both sides
[2] = tested on: Hepatitis C virus NS3 helicase; experiment: HCV NS3 helicase inhibitors, primary screen, biochemical, fluorescence polarization, LOPAC1280 library (AID 687035; in the data active means inhibition above about 37%); details: Purified HCV NS3 helicase, Cy5-dT15 ssDNA binding fluorescence polarization; stronger effect = higher value; concentration not given here
[3] = Cy5 fluorescence quenching or enhancement artefacts, artefact control for HCV NS3 helicase inhibitor project, biochemical, LOPAC1280 (AID 687037; call rule not given here); details: Cy5-DNA-NS3h complex fluorescence interference counterscreen
[4] = sensitizers of A549 cells to miR-34 induction, primary screen, imaging, A549 dox-inducible miR-34, nuclei and caspase counts (AID 1347080); details: A549 miR-34 inducible, Hoechst nuclei count, 48 h
[5] = phospholipid biosynthesis inhibitors in animal cells, primary screen, cell-based, LOPAC library, screen 4 (AID 1347384; call rule not given here); details: phospholipid biosynthesis inhibition screen, at 10 µM
[6] = viability rescue of complex I mutant cybrids, primary screen, cell-based, galactose medium, ATP luminescence (AID 1645843;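 active means z-score of at least 1.8 in each of two replicates, scored against plate mean and spread of sample wells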;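 further: positive z means more ATP and so rescue of galactose-driven cybrid death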); details: complex I mutant cybrid cells, 72 h, stronger effect = higher value
[7] = hESC survival regulators, cell-based (AID 493140; call rule not given here;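 further: cells exposed to compounds for four days before counting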); details: human embryonic stem cell survival screen; stronger effect = higher value
[8] = inhibitors of Cryptococcus chitosan production, flow cytometry, Cibacron Brilliant Red staining (AID 1347148; call rule not given here;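 further: compound exposure lasted three days at 37 degrees C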); details: Cryptococcus neoformans chitosan, stronger effect = lower value; at 10 µM unless noted
[9] = survival rescue of mitochondrial mutant cells in low glucose, primary screen, MELAS cybrids, Rieske KO mouse fibroblasts, CellTiter-Glo (AID 1508586;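 active means mean z-score across replicates of 1.96 or higher in either the MELAS or the Rieske mutant cell line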;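 further: z relative to plate mean and SD of compound and empty wells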)
[10] = measured here: relative caspase fold change +Dox/-Dox
[11] = measured here: total cells with miR-34 induction, stronger effect = lower value
[12] = measured here: total cells without miR-34 induction
[13] = stronger effect = lower value, cell number ratio, induced over uninduced
[14] = MELAS cybrid survival, CellTiter-Glo 48 h, stronger effect = higher value
[15] = Rieske KO mouse fibroblast survival, CellTiter-Glo 72 h

For N[C@@]1(C(=O)O)CC[C@@H](C(=O)O)C1, the period change [1] was -0.105 h (inactive), the inhibition [2] was -5% (inactive) and the fluorescence ratio (interference) [3] was 1 (inactive). The fold change ([4]; stronger effect = lower value) was 1.04 (inactive), the fold change [4, 10] was 2.1 and the cell count [4, 11] was 10500. The cell count [4, 12] was 10000, the outcome [5] was “inactive” and the z-score [6] was 0.225 (inactive).
In the case of CCCCCC1OC1C/C=C\CCCCCCCC(=O)O (stereo not drawn), the survival [7] is reported as 100 (inactive), the fold change ([4]; stronger effect = lower value) is reported as 0.986 (inactive) and the fold change [4, 10] is reported as 1.2. The cell count [4, 11] was 5980, the cell count [4, 12] was 6070 and the fold fluorescence [8] was 4.22 [at 1 µM] (inactive).
For CCCCC[C@@H](/C=C/C=C\C/C=C\C/C=C\CCCC(=O)O)OO, the survival [7] was 120 (inactive), the fold change ([4]; stronger effect = lower value) was 0.973 (inactive) and the fold change [4, 10] was 0.92. The cell count [4, 11] was 5790, the cell count [4, 12] was 5950 and the fold fluorescence [8] was 5.13 [at 1 µM] (inactive).
In the case of CCC1C=CC=CCC(C)C(O)[C@@](C)(O)C(=O)C(C)[C@@H](O)C(C)C(=O)C(C)C(O)C(C)C=CC(=O)OC2C(C)[C@]3(CCC(C)C(CC(C)O)O3)OC(CC1)[C@H]2C (stereo partly drawn), the fold change [4, 13] is reported as 1.1 (inactive), the fold change [4, 10] is reported as 0.572 and the cell count [4, 11] is reported as 3070. The cell count [4, 12] was 2800, the z-score [9, 14] was -0.13 (inactive) and the z-score [9, 15] was -0.402.
For COC1=C[C@@H]2C3Cc4ccc(OC)c(O)c4[C@]2(CCN3C)CC1=O, the fold change ([4]; stronger effect = lower value) was 0.895 (inactive), the fold change [4, 10] was 0.909 and the cell count [4, 11] was 8920. The cell count [4, 12] was 9970, the z-score [9, 14] was -0.311 (inactive) and the z-score [9, 15] was 0.879.
For C[C@]12CC[C@@H]3[C@@H](CC[C@@]45O[C@@H]4C(O)=C(C#N)C[C@]35C)[C@@H]1CCC2O (stereo partly drawn), the fold change ([4]; stronger effect = lower value) was 0.917 (inactive), the fold change [4, 10] was 0.921 and the cell count [4, 11] was 7740. For the same molecule, the cell count [4, 12] was 8440, the z-score [9, 14] was -0.378 (inactive) and the z-score [9, 15] was 0.316.
For C=C[C@H]1CN2CCC1C[C@H]2C(O)c1ccnc2ccccc12 (stereo partly drawn), the fold change [4, 13] was 0.935 (inactive), the fold change [4, 10] was 0.691 and the cell count [4, 11] was 8540. The cell count [4, 12] was 9140, the z-score [9, 14] was -0.21 (inactive) and the z-score [9, 15] was 0.792.
With CCN1C[C@@]2(COC)C3[C@@H](OC)C4[C@@H]1C3([C@@H]1C[C@@]3(O)[C@H](OC(=O)c5ccccc5)[C@@H]1[C@]4(OC(C)=O)[C@@H](O)[C@@H]3OC)[C@H](OC)C[C@H]2O the inhibition [2] was -4% (inactive), the fluorescence ratio (interference) [3] was 1 (inactive) and the fold change ([4]; stronger effect = lower value) was 1.01 (inactive). It also gave a fold change [4, 10] of 1.67, a cell count [4, 11] of 10600 and a cell count [4, 12] of 10500. The outcome [5] was “inactive” and the z-score [6] was 0.075 (inactive).
For CC1CCCC=C[C@@H]2CC(O)C[C@H]2C(O)C=CC(=O)O1 (stereo partly drawn), the fold change [4, 13] was 1.09 (inactive), the fold change [4, 10] was 1.21 and the cell count [4, 11] was 2230. For the same molecule, the cell count [4, 12] was 2050, the z-score [9, 14] was 4.01 (active) and the z-score [9, 15] was -2.64.
For N#CC(OC1OC(COC2OC(CO)C(O)C(O)C2O)C(O)C(O)C1O)c1ccccc1 (stereo not drawn), the fold change ([4]; stronger effect = lower value) was 0.82 (inactive), the fold change [4, 10] was 1 and the cell count [4, 11] was 6790. For the same molecule, the cell count [4, 12] was 8280, the z-score [9, 14] was -0.2 (inactive) and the z-score [9, 15] was -0.452.
With CC(=O)Nc1ccc(Cc2ccc(NC(C)=O)cc2)cc1 the fold change ([4]; stronger effect = lower value) was 0.888 (inactive), the fold change [4, 10] was 0.668 and the cell count [4, 11] was 8350. For the same molecule, the cell count [4, 12] was 9400, the z-score [9, 14] was -0.423 (inactive) and the z-score [9, 15] was 0.257.
For O=C1CCC[C@@H]2[C@@H]3CCCN4CCC[C@H](CN12)[C@@H]34, the fold change [4, 13] was 0.961 (inactive), the fold change [4, 10] was 1.02 and the cell count [4, 11] was 9040. The cell count [4, 12] was 9410, the z-score [9, 14] was -0.296 (inactive) and the z-score [9, 15] was 0.336.
In the case of Cc1ccc(-n2nccn2)c(C(=O)N2CCN(c3nc4cc(Cl)ccc4o3)CCC2C)c1 (stereo not drawn), the fold change ([4]; stronger effect = lower value) is reported as 0.837 (inactive), the fold change [4, 10] is reported as 0.399 and the cell count [4, 11] is reported as 6970. For the same molecule, the cell count [4, 12] was 8330, the z-score [9, 14] was -0.269 (inactive) and the z-score [9, 15] was -2.87.
In the case of CC1OC(OC2CC(O)[C@]3(CO)[C@H]4C(O)C[C@]5(C)C(C6=CC(=O)OC6)CC[C@]5(O)[C@@H]4CC[C@]3(O)C2)C(O)C(O)C1O (stereo partly drawn), the fold change [4, 13] is reported as 0.851 (inactive), the fold change [4, 10] is reported as 1.17 and the cell count [4, 11] is reported as 388. For the same molecule, the cell count [4, 12] was 456, the z-score [9, 14] was 0.346 (inactive) and the z-score [9, 15] was -0.151.
For O=C1C=CC[C@@H]2[C@@H]3CCCN4CCC[C@@H](CN12)[C@@H]34, the fold change [4, 13] was 0.92 (inactive), the fold change [4, 10] was 0.733 and the cell count [4, 11] was 9530. For the same molecule, the cell count [4, 12] was 10400, the z-score [9, 14] was -0.329 (inactive) and the z-score [9, 15] was 0.595.
For O=c1[nH]c2ccc(Cl)cc2c(NC2CN3CCC2CC3)c1-c1nc2ccccc2[nH]1 (stereo not drawn), the fold change [4, 13] was 0.941 (inactive), the fold change [4, 10] was 1.09 and the cell count [4, 11] was 1120. For the same molecule, the cell count [4, 12] was 1200, the z-score [9, 14] was 1.28 (inactive) and the z-score [9, 15] was -3.49.
With O=C1/C(=C/c2ccccc2)C[C@@]2(O)[C@H]3Cc4ccc(O)c5c4[C@@]2(CCN3CC2CC2)[C@H]1O5 the inhibition [2] was -4% (inactive), the fluorescence ratio (interference) [3] was 1 (inactive) and the fold change ([4]; stronger effect = lower value) was 1.23 (inactive). The fold change [4, 10] was 1.39, the cell count [4, 11] was 588 and the cell count [4, 12] was 478. For the same molecule, the outcome [5] was “inactive” and the z-score [6] was -1 (inactive).
In the case of CC1C=CC=CCCC=CC=CC=CC=CC(OC2OC(C)C(O)C(N)C2O)CC2O[C@@](O)(CC(O)C(O)CCC(O)CC(O)CC(O)CC(=O)OC(C)C(C)C1O)CC(O)C2C(=O)O (stereo partly drawn), the fold change [4, 13] is reported as 0.946 (inactive), the fold change [4, 10] is reported as 1.01 and the cell count [4, 11] is reported as 7910. The cell count [4, 12] was 8370, the z-score [9, 14] was 0.0382 (inactive) and the z-score [9, 15] was 0.415.
In the case of C[C@]12NC(Cc3ccccc31)c1ccccc12, the fold change ([4]; stronger effect = lower value) is reported as 0.981 (inactive), the fold change [4, 10] is reported as 0.318 and the cell count [4, 11] is reported as 8080. For the same molecule, the cell count [4, 12] was 8230, the z-score [9, 14] was -0.147 (inactive) and the z-score [9, 15] was -0.0728.
For C=CCN1CC[C@]23c4c5ccc(O)c4O[C@H]2C(=O)CC[C@@]3(O)C1C5, the fold change ([4]; stronger effect = lower value) was 0.942 (inactive), the fold change [4, 10] was 1.73 and the cell count [4, 11] was 7860. For the same molecule, the cell count [4, 12] was 8350, the z-score [9, 14] was 0.0762 (inactive) and the z-score [9, 15] was -0.34.
With COC1CCC(OC2C[C@H]([C@]3(C)CC[C@]4(CC(O)C(C)[C@@H](C(C)C=C(C)C(=O)C(C)CC(C)C(=O)O)O4)O3)O[C@]3(O[C@@H]([C@H]4O[C@@](O)(CO)C(C)CC4C)CC3C)C2C)OC1C (stereo partly drawn) the fold change [4, 13] was 0.953 (inactive), the fold change [4, 10] was 1.13 and the cell count [4, 11] was 874. For the same molecule, the cell count [4, 12] was 918, the z-score [9, 14] was 0.291 (inactive) and the z-score [9, 15] was -2.77.
